# PubChem BioAssay (NCI)
# This is part of a sample that, as a whole, favours compounds with a hit. Of some 83,000 tested, about 20% had one in any assay.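 Cell lines were cultured in 96-well plates, exposed to a single compound concentration, and assessed for percent growth 48 hours later.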 Values without a mark were called inactive. Calls of active or inactive are those of the source. Rule for the calls: active = growth percent below 10; inactive = the rest.
# Tests used:
# Assay in all cases: NCI-60 one-dose screen, 48 h (100 = growth as untreated, 0 = no growth, -100 = all killed)
# Conditions in all cases: 10 µM unless noted
# [1] = test system: BT-549 breast
# [2] = test system: MDA-MB-435 melanoma
# [3] = test system: MCF7 breast
# [4] = test system: HCT-116 colon
# [5] = test system: HCC-2998 colon
# [6] = test system: KM12 colon
# [7] = test system: SW-620 colon
SMILES,growth [1],growth [2],growth [3],growth [4],growth [5],growth [6],growth [7]
C=C1C(=O)O[C@H]2[C@H]1CC/C(COC(=O)NCc1ccc(Cn3c(=O)sn(CCCCl)c3=O)cc1)=C\CC[C@@]1(C)O[C@@H]21,51.8%,26.8%,5.59% (active),-63.6% (active),91.4%,77.7%,
CC(C)(C)Nc1c(-c2c3ccccc3cc3ccccc23)nc2ccccn12,92.1%,90.1%,74.2%,46.2%,86%,61.4%,67.3%
C[C@H]1[C@H]2C3=CC[C@@H]4[C@@]5(C)C/C(=C/c6ccncc6)C(=O)C(C)(C)[C@@H]5CC[C@@]4(C)[C@]3(C)CC[C@@]2(C(=O)N2CCN(C)CC2)CC[C@@H]1C,89.3%,81.9%,58.5%,55.4%,82.9%,67.5%,83.1%
CS(=O)(=O)c1ccc(-c2[nH]c3ccc(F)cc3c2/C=N/NC(N)=S)cc1,39.3%,-16.3% (active),19.3%,8.16% (active),24.3%,18.5%,
CC[C@@H](C[C@H](CCO)c1ccccc1)c1cc2ccccc2o1,97.7%,102%,117%,76.6%,109%,88.7%,89.6%
Cc1cc(N2CCCCC2)nc(N(CCNc2ccnc3cc(Cl)ccc23)Cc2ccccn2)n1,64.3%,68.1%,,16.2%,84.6%,55.2%,45.7%
CS(=O)(=O)c1ccc(-c2nc3cc(Cl)ccc3n2CC(=O)N/N=C/c2ccc(Cl)cc2)cc1,41.8%,73.7%,,42.1%,73.5%,41%,75%
COc1ccc(-c2nc3sc4c(c3c(=O)[nH]2)CCCC4)c2ccccc12,,-70.3% (active),9.63% (active),10.7%,12.3%,7.22% (active),18.9%
COc1ccc(Nc2ncc(Br)c(NCCCNC(=O)C3CCC3)n2)cc1,-33.9% (active),53.8%,41.1%,5.88% (active),42.4%,15.2%,29.1%
COc1ccc(Oc2nc(Nc3ccc(N4CCOCC4)nc3)ncc2NC(=O)c2cc(OC)cc(OC)c2)cc1,80.2%,32.7%,63.8%,72.1%,95.2%,64%,
Nc1c(C(=O)c2ccc(Cl)s2)sc2nc3c(cc12)CCCC3,,119%,41.3%,105%,111%,96.6%,106%
COc1ccc(OC)c(Nc2nc3nonc3nc2Nc2cccc(Br)c2)c1,,14.9%,5.95% (active),10.9%,25%,7.96% (active),11.7%
COc1ccc(NC(=O)C(=O)c2c[nH]c3ccc(F)cc23)cc1,,95.5%,86.3%,79.1%,109%,94.5%,99.9%
O=C1N/C(=N/O)S/C1=C/c1cn(-c2ccccc2)nc1-c1ccccc1,92.3%,106%,82.2%,,126%,,107%
CO[C@H]1/C=C/O[C@@]2(C)Oc3c(C)c(O)c4c(c3C2=O)C(=O)C(/C=N/N(c2ccccc2)c2ccccc2)=C(NC(=O)/C(C)=C\C=C\[C@H](C)[C@H](O)[C@@H](C)[C@@H](O)[C@@H](C)[C@H](OC(C)=O)[C@@H]1C)C4=O,,-17.4% (active),2.54% (active),0.555% (active),-70.4% (active),-23.9% (active),2.36% (active)
CC(C)OC(=O)OCOP(=O)(OCOC(=O)OC(C)C)C1CCCN(O)C1=O (centres undefined),22.8%,47.3%,31.9%,13.4%,23.7%,9.54% (active),32.3%
C[C@H]1[C@H](C)CC[C@]2(C(=O)N3CCN(C)CC3)CC[C@]3(C)C(=CC[C@@H]4[C@@]5(C)C/C(=C/c6cccnc6)C(=O)C(C)(C)[C@@H]5CC[C@]43C)[C@H]12,-81.2% (active),-65.1% (active),-73.8% (active),-88.2% (active),-92.3% (active),-89.3% (active),-49.9% (active)
Clc1ccc2c(NCCCN3CCN(c4nc(-n5ccnc5)nc5ccccc45)CC3)ccnc2c1,67.6%,71.2%,-29.3% (active),72.8%,95.7%,87.8%,-52.9% (active)
C=C1c2c(C)nn(-c3ccc(NC(C)=O)cc3)c2N(C)C23CC1C1(C)c4c(C)nn(-c5ccc(NC(C)=O)cc5)c4N(C)C(C)(CC12)C3 (centres undefined),44%,30.6%,9.67% (active),13.4%,44.7%,23.6%,27.9%
Cc1csc(NC(=O)c2sc3nc(-c4cccs4)ccc3c2N)n1,,108%,71.3%,,114%,,

SMILES,growth [1],growth [2],growth [3],growth [4],growth [5],growth [6],growth [7]
C/C(=N\NC(=O)Cn1c(-c2ccc(S(C)(=O)=O)cc2)nc2cc(Cl)ccc21)c1ccc(Cl)cc1,92.3%,79.1%,62%,80.5%,103%,76.4%,92.2%
CC(C)n1nc(C#Cc2cccc(NC(=O)c3cccc(C(F)(F)F)c3)c2)c2c(N)ncnc21,9.72% (active),2.12% (active),,-50.6% (active),2.89% (active),,1.28% (active)
Fc1ccc(Nc2nc3nonc3nc2Nc2ccc(F)cc2)cc1,,5.74% (active),,,13.1%,3.91% (active),9.46% (active)
O=S(=O)(Nc1ccsc1-c1nc(-c2ccccc2)no1)c1cc(Cl)cc(Cl)c1,99.5%,88.9%,,89.9%,104%,93.2%,
COC(=O)c1ccc2oc(NC(=O)c3ccc(N4CCOCC4)c([N+](=O)[O-])c3)nc2c1,95.7%,107%,,93%,105%,102%,100%
Cc1nc(C)c(-c2nn3c(-c4cccc(F)c4)nnc3s2)s1,,95.2%,99.8%,,105%,99%,96.8%
COc1ccc(C(=O)/C=C/c2cc3c(c(OC)c2)OCC(=O)N3)cc1,,26.2%,31.5%,11.8%,67.9%,,14.7%
C=CC(=O)Nc1cccc(C)c1Nc1cc(-c2cccnc2Cc2c(C)c(OC)cc(OC)c2C)ncn1,5.86% (active),19.9%,8.59% (active),15.8%,71.1%,17.6%,24.8%
COc1ccc(OC)c(Nc2nc3nonc3nc2Nc2cc(OC)ccc2OC)c1,,43.1%,65.7%,17.6%,56.7%,67.4%,57.3%
COc1ccc(Oc2nc(Nc3ccc(N4CCCCC4)nc3)ncc2NC(=O)c2cc(OC)cc(OC)c2)cc1,56.5%,-30.6% (active),,18.8%,65.8%,20.2%,30.6%
Cc1ccc(S(=O)(=O)Nc2sccc2-c2nc(-c3ccccc3)no2)cc1,92.5%,95.6%,93.1%,85.9%,97.8%,90.1%,97%
CCN1CCN(c2ccc(Nc3cc(-c4cccnc4Nc4c(Cl)c(OC)cc(OC)c4Cl)ncn3)cc2)CC1,60.1%,89.7%,40.9%,71.9%,75.6%,73.9%,55%
Nc1c(C(=O)c2ccccc2)nnc2ncnn12,,110%,97.2%,105%,97.6%,105%,106%
COc1cc2oc(-c3cccc(C(=O)Nc4ccc(C)cc4)c3)cc(=O)c2c(OC)c1OC,36.6%,27.9%,24.5%,19.6%,49.9%,33%,59.5%
C=C1C(=O)O[C@H]2[C@H]1CC/C(COC(=O)/C=C/C(=O)NCc1ccc(Cn3c(=O)sn(-c4ccccc4)c3=O)cc1)=C\CC[C@@]1(C)O[C@@H]21,-3.27% (active),-26.6% (active),,-79.1% (active),54.4%,49.1%,-64.5% (active)
O=C(Nc1cccc2[nH]c(C(F)(F)F)nc12)c1cc(Cl)ccc1Cl,,33.3%,16.7%,25.7%,33.8%,20%,42.4%
Cn1c(NCCc2ccc(O)c(O)c2)nc2c1c(=O)n(Cc1ccc(Cl)cc1)c(=O)n2C,71.6%,76.3%,75.3%,71.4%,89.3%,79.6%,75.9%
COc1ccc(/C=N/NC(=O)Cn2c(-c3ccc(S(C)(=O)=O)cc3)nc3cc(Cl)ccc32)cc1,43.1%,-17.8% (active),17.2%,,19.4%,13.3%,30.5%
Nc1ccc(S(=O)(=O)Nc2ccsc2-c2nc(-c3ccccc3)no2)cc1,59%,3.96% (active),55.9%,38.4%,79.4%,33.6%,29.8%
